An excerpt weighted towards active compounds, which were near 2.4% of everything screened.
PABP polyA inh – blocks human PABP binding to poly(A) RNA | P11940 | fluorescence polarization | inhibition, % at 35 µM | actives 1% (n = 290,000) | AID 2014;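 further: calls also rest on retests at 20 µM and on dose response follow-up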
Target sequence (P11940 whole entry, looked up): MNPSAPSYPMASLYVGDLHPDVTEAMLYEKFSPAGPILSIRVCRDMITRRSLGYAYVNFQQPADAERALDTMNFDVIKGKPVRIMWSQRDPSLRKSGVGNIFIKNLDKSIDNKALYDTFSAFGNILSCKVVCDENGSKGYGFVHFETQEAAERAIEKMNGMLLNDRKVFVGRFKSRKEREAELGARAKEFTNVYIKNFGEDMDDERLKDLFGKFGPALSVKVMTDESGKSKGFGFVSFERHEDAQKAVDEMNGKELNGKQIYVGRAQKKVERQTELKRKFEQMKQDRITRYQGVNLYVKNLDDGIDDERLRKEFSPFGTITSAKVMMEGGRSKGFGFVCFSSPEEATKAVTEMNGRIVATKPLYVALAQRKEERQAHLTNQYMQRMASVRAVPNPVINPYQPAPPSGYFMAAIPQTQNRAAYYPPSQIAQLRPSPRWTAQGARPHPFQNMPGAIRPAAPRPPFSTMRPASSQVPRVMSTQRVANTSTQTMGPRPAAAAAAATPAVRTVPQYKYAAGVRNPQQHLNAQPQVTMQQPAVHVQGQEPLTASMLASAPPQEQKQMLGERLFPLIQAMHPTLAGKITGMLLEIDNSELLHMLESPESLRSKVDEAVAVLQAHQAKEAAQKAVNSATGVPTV
eIF4E-4G inh – blocks eIF4E binding to eIF4G. P63073+Q04637. AID 782. TR-FRET eIF4E-eIF4GI(517-606) binding, 2 h. inhibition, % at 21.7 µM. actives 0.37% (n = 220,000);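 active means inhibition above about 30%, limit read from the data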;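 further: 0% = full FRET control wells and 100% = background wells lacking eIF4GI fragment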
M18AAP inhibitor – PfM18AAP enzyme inhibition; inhibition, % at 7.35 µM; recombinant PfM18AAP, H-Glu-NHMec fluorogenic cleavage; AID 1822; actives 1.2% (n = 290,000);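 active means inhibition above the campaign mean inhibition over all tested compounds plus 3 SD, cut at about 28% in these data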;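 further: 0% = plate median of test compound wells and 100% = 2 mM ZnCl2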
PERK inhibitor – inhibitors of human PERK kinase. Q9NZJ5. CHO PERK-DD fusion, SEAP luminescence translation reporter. inhibition, % at 5.6 µM. actives 0.17% (n = 220,000);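 active means inhibition above the mean inhibition of all tested compounds plus 3 SD, set separately per screening campaign, cut at about 2.9% in these data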;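 further: PERK kinase domain activated by AP20187 dimerizer at 100 nM; 0% = DMSO with dimerizer and 100% = rapamycin at 8.4 µM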
eIF4H inh – inhibitors of RNA binding by human eIF4H. Q15056. eIF4H fluorescence polarization binding assay. inhibition, % at 35 µM. actives 0.94% (n = 290,000). AID 2012;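 further: calls also rest on retests at 20 µM and on dose response follow-up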
MLLE-PAM2 inh – blocks PAM2 peptide binding to the PABP1 MLLE domain; P11940; GST-MLLE / FITC-PAM2 fluorescence polarization; inhibition, % at 20 µM; actives 0.36% (n = 360,000); AID 588489; in the data active means inhibition above about 35%, passing the limit was not always enough;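 further: plate controls were DMSO wells with GST-MLLE for no effect and wells lacking GST-MLLE protein for full effect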
* marks the source's active call; other numbers are inactive results; ? = inconclusive; · = not tested or not shown; + = active, no number. Unless noted, how the calls were made is not given here.

SMILES	PABP polyA inh	eIF4E-4G inh	M18AAP inhibitor	PERK inhibitor	eIF4H inh	MLLE-PAM2 inh
CC1=NNC(=O)C1CC(=O)N/N=C/C(C)=C/c1ccccc1 (stereo unspecified)	+	-2	-3	1	73	-4
NS(=O)(=O)c1ccc(CCNC(=O)C2CCN(S(=O)(=O)c3ccc(Br)s3)CC2)cc1	-4	-3	-5	0	-6	5
CC(=O)c1sc2nc(CSc3nnnn3-c3ccccc3)[nH]c(=O)c2c1C	0	31*	-1	0	?	-135
Cc1cccc(/C=N/NC(=O)c2ccc(F)cc2)n1	10	·	-2	·	3	-4
CN1CCC(=C2c3ccccc3C(O)c3ccccc32)CC1 (stereo unspecified)	8	2	-3	0	12	-10
COc1ccc(C(=O)OCC(=O)NCc2ccco2)cc1OC	29	-1	14	0	89*	-10
C/C(=N\NC(=O)c1cccc(N/N=C(\C)c2ccco2)c1)c1ccco1	+	14	10	1	90*	-19
N#C/C(=C/c1ccc(N2CCOCC2)c([N+](=O)[O-])c1)C(N)=O	1.5*	1	12	2	62*	3
CCN1CCC2(CC1)N=C(c1ccc(F)cc1)C(=S)N2C(=O)c1ccc(C(C)(C)C)cc1	-5	6	14	0	6	31
CC1=C(C(=O)N(C(C)C)C(C)C)CC(CC(=O)NC2CC2)C(=O)N1CCCN1CCCC1=O (stereo unspecified)	·	·	·	·	·	-1
O=C1c2ccccc2-c2onc3c(N4CCN(CCO)CC4)cc(N4CCN(C(=O)c5ccco5)CC4)c1c23	72*	·	22	·	83*	-76
COC(=O)c1cc(S(=O)(=O)N2CCN(c3cccc(OC)c3)CC2)cn1C	·	·	-2	·	·	2
CCOc1ccc2[nH]c(=O)c(C(c3nnnn3Cc3ccco3)N3CCCC(C)C3)cc2c1 (stereo unspecified)	51	-1	6	0	30*	-13
Cc1ccnc(NC(c2ccccn2)c2c(C)[nH]c3ccccc23)c1 (stereo unspecified)	-14	6	5	2	10	22
CC1=C(C#N)C(=O)OC(C)(C)C1	116*	0	-1	1	122*	87
COc1ccc(/C=N/Nc2cc(N3CCCC3)nc(N3CCCC3)n2)cc1	-10	0	12	0	23	54*
O=S(=O)(c1ccc(NC(=S)NN=C(Cc2ccccc2)Cc2ccccc2)cc1)N1CCOCC1	6	-4	29*	0	-10	14
CCn1c2ccccc2c2nnc(SCc3ccc(C(=O)OC)o3)nc21	-2	1	-7	0	-3	41*
O=C(COC(=O)c1c(Cl)ccc(Cl)c1Cl)NC1CCS(=O)(=O)C1 (stereo unspecified)	8	0	-1	1	4	0
CC1S/C(=C(\C#N)C(=O)NCc2ccco2)N(c2ccc(F)cc2)C1=O (stereo unspecified)	108*	4	8	0	110*	-2
CCc1ccc(NC(=S)N2CCNC(=O)C2CC(=O)OC)cc1 (stereo unspecified)	91*	0	-1	0	0	10
CCn1c(CSc2nnc3ccccn23)nc2cc(C(=O)O)ccc21	128*	-1	1	2	129*	31
Cc1c(N/N=C(\C#N)C(=O)c2ccc(Cl)cc2)c(=O)n(-c2ccccc2)n1C	0	2	4	-1	14	14
COC(=O)c1ccc(C23CC4(C2)[C@H](CN(CC2CCCCC2)[C@@H]4c2ccccc2)C3c2ccc(Cl)nc2)cc1 (stereo partly specified)	-10	6	·	·	-11	5
CCCCCCC(NC(=O)c1ccc(C)cc1)C(=O)O (stereo unspecified)	·	·	·	·	·	14
COc1ccc(NC(=O)CSc2nc(C(C)C)nc3c2c(=O)n(C)c(=O)n3C)c(OC)c1	-13	·	-10	·	-6	9
CCC(c1nnnn1Cc1ccco1)N(Cc1cc2cc(C)cc(C)c2[nH]c1=O)CC1CCCO1 (stereo unspecified)	56	6	10	0	20*	1
Cc1cc(C(=O)CSc2ncccn2)c(C)n1-c1cccc(F)c1	13	2	-2	1	11	-22
Cc1cn(C2CC(O)C(CO)O2)c(=O)n(Cc2ccccc2)c1=O (stereo unspecified)	·	·	·	·	·	1
COc1cc(/C=N/NC(=O)NC2CCCCC2)ccc1O	-2	-3	1	0	6	-14

Source: PubChem
